Here are results for 14 compounds from PubChem BioAssay (EPA / NIEHS).

Assay [1] concerns the target human Opioid Receptor Mu (Opiate Mu), OPRM1 (gene 4988) (UniProt P35372). The assay can be described thus: NVS_GPCR_hOpiate_mu: NovaScreen (NVS) G Protein-Coupled Receptor Assay for human Opioid Receptor Mu (Opiate Mu) (AID 2283290).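 Further: hits lower bound tracer signal versus DMSO meaning displacement of the ligand.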 In short, it runs like this:
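Cell-free radioligand binding to membranes from CHO cells expressing the receptor; bound tracer measured by filter-based scintillation counting 2.5 hours after dosing. Loss of signal versus DMSO baseline reflects displacement; primary screen at 25 uM in duplicate, actives followed up in concentration series.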

The target in assay [2] is guinea pig Bradykinin Receptor B2 (BK2), BDKRB2 (gene 100135486) (UniProt O70526). Put plainly: NVS_GPCR_gBK2: NovaScreen (NVS) G Protein-Coupled Receptor Assay for guinea pig Bradykinin Receptor B2 (BK2) (AID 2283292). The procedure, abridged: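 Radioligand displacement on guinea pig ileum membranes for 1 h, read by filter-based scintillation counting; loss of signal relative to DMSO. Compounds were screened in duplicate at 25 uM, and those passing the threshold were retested in concentration-response up to 50 uM.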
guinea pig Bradykinin Receptor B2 (BK2), BDKRB2 (gene 100135486), sequence (O70526 whole entry, looked up): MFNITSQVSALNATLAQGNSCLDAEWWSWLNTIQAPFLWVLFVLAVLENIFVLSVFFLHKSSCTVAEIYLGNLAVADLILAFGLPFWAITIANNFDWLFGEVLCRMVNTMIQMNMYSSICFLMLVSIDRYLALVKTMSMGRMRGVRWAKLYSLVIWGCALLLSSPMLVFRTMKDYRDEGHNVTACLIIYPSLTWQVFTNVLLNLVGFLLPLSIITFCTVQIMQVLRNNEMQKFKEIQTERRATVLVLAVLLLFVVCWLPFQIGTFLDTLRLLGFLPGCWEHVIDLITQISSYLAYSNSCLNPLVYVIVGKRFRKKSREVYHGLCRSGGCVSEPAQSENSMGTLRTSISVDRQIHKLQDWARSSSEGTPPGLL

In assay [3] the target is guinea pig Serotonin, 5-Hydroxytryptamine Receptor 4 (5HT4), HTR4 (gene 100135548) (UniProt O70528). The assay can be described thus: NVS_GPCR_g5HT4: NovaScreen (NVS) G Protein-Coupled Receptor Assay for guinea pig Serotonin, 5-Hydroxytryptamine Receptor 4 (5HT4) (AID 2283294). In short, it runs like this: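 Guinea pig striatal membranes; radioligand competitive displacement, filtration and scintillation counting after 1 h. Primary screen in duplicate at 25 uM; actives then tested in concentration series; loss of binding signal fitted relative to DMSO.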
guinea pig Serotonin, 5-Hydroxytryptamine Receptor 4 (5HT4), HTR4 (gene 100135548), sequence (O70528 whole entry, looked up): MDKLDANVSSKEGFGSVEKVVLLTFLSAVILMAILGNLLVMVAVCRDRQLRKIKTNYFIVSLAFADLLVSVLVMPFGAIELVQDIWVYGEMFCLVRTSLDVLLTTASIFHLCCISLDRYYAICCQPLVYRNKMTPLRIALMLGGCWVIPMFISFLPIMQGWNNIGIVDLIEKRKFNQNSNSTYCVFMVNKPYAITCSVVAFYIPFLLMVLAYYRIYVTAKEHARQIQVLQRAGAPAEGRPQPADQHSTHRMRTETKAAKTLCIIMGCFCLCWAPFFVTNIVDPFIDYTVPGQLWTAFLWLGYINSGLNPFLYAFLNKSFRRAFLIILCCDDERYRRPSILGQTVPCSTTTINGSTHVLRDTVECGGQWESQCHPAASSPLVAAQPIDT

For assay [4], the target named is rat Adrenergic Receptor, Alpha 2 (Adra2), Non-selective Binding, Adra2a (gene 25083) (UniProt P22909). The assay can be described thus: NVS_GPCR_rAdra2_NonSelective: NovaScreen (NVS) G Protein-Coupled Receptor Assay for rat Adrenergic Receptor, Alpha 2 (Adra2), Non-selective Binding (AID 2283299). In short, it runs like this: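 Rat cortical membranes, radioligand competitive displacement read by filter-based scintillation counting 1.25 hours after dosing. Primary screen in duplicate at 25 uM; actives followed up in concentration series.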
rat Adrenergic Receptor, Alpha 2 (Adra2), Non-selective Binding, Adra2a (gene 25083), sequence (P22909 whole entry, looked up): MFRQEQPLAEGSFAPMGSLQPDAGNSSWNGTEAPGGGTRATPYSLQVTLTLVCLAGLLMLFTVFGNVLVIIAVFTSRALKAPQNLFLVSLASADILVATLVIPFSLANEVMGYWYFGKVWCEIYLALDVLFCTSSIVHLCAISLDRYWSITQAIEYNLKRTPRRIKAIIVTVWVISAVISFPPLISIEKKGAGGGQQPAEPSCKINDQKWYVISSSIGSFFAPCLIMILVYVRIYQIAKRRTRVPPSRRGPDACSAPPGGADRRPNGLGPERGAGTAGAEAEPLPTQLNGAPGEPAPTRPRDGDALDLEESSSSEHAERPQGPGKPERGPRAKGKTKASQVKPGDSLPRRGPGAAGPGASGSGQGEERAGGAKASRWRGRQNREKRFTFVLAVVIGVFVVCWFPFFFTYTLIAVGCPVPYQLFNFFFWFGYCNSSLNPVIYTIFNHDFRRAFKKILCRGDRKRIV

The target of assay [5] is rat Adrenergic, Alpha 1, Non-selective Receptor (Adra1), Adra1a (gene 29412) (UniProt P43140). Put plainly: NVS_GPCR_rAdra1_NonSelective: NovaScreen (NVS) G Protein-Coupled Receptor Assay for rat Adrenergic, Alpha 1, Non-selective Receptor (Adra1) (AID 2283289). As for the experimental part:
NVS_GPCR_rAdra1_NonSelective is a biochemical, single-readout assay that uses extracted gene-proteins from Rat forebrain membranes in a tissue-based cell-free assay. Measurements were taken 1 hour after chemical dosing in a 48-well plate.NVS_GPCR_rAdra1_NonSelective is one of one assay component(s) measured or calculated from the NVS_GPCR_rAdra1_NonSelective assay. It is designed to make measurements of radioligand binding, a form of binding reporter, as detected with scintillation counting signals by Filter-based radiodetection technology.Data from the assay component NVS_GPCR_rAdra1_NonSelective was analyzed into 1 assay endpoint. This assay endpoint, NVS_GPCR_rAdra1_NonSelective, was analyzed in the positive analysis fitting direction relative to DMSO as the negative control and baseline of activity. Using a type of binding reporter, loss-of-signal activity can be used to understand changes in the binding as they relate to the gene Adra1a. Furthermore, this assay endpoint can be referred to as a primary readout, because the performed assay has only produced 1 assay endpoint. To generalize the intended target to other relatable targets, this assay endpoint is annotated to the gpcr intended target family, where the subfamily is rhodopsin-like receptor.
Binding assays used specific radioligands (tritiated, iodinated) with non-radioactive competitive displacement ligands in agonist or antagonist protocols (as indicated) and various reference compounds and inhibitors to titrate specific binding to receptors and transporters. Most enzyme assays (CYPs, kinases, phosphatases, proteases, HDACs) used recombinant protein and specific substrates (fluorescence mostly, some colorimetric and radioactive) and inhibitors, followed by a biochemical separation of substrate and product. All assays for the biochemical HTS were initially run in duplicate at a single concentration (10 uM for CYP450 assays and 25 uM for all others). […]

Assay [6] addresses rat Adrenergic, Alpha 1A Receptor (Adra1A), Adra1a (gene 29412) (UniProt P43140). Put plainly: NVS_GPCR_rAdra1A: NovaScreen (NVS) G Protein-Coupled Receptor Assay for rat Adrenergic, Alpha 1A Receptor (Adra1A) (AID 2283296). In short, it runs like this:
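Rat cortical membranes pretreated with chlorethyl clonidine; competitive radioligand displacement, 1 h. Filter-based scintillation counting. Primary screen in duplicate at 25 uM, actives followed in concentration series.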

Assay [7] concerns the target rat Adrenergic Receptor, Beta (Adrb), Non-selective Binding, Adrb1 (gene 24925) (UniProt P18090). Put plainly: NVS_GPCR_rAdrb_NonSelective: NovaScreen (NVS) G Protein-Coupled Receptor Assay for rat Adrenergic Receptor, Beta (Adrb), Non-selective Binding (AID 2283298). The procedure, abridged: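 Non-selective beta-adrenergic radioligand binding in rat cortical membranes, 1 h incubation, filter-based scintillation read-out. Primary screen 25 uM in duplicate; hits retested in concentration-response up to 50 uM, DMSO baseline.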

In assay [8] the target is rat Gamma-Aminobutyric Acid Type B Receptor (GABBR), Gabbr1 (gene 81657) (UniProt Q9Z0U4). Put plainly: NVS_GPCR_rGABBR: NovaScreen (NVS) G Protein-Coupled Receptor Assay for rat Gamma-Aminobutyric Acid Type B Receptor (GABBR) (AID 2283301). As for the experimental part: NVS_GPCR_rGABBR is a biochemical, single-readout assay that uses extracted gene-proteins from Rat cortical membranes in a tissue-based cell-free assay. Measurements were taken 1 hour after chemical dosing in a 96-well plate.NVS_GPCR_rGABBR is one of one assay component(s) measured or calculated from the NVS_GPCR_rGABBR assay. It is designed to make measurements of radioligand binding, a form of binding reporter, as detected with scintillation counting signals by Filter-based radiodetection technology.Data from the assay component NVS_GPCR_rGABBR was analyzed into 1 assay endpoint. This assay endpoint, NVS_GPCR_rGABBR, was analyzed in the positive analysis fitting direction relative to DMSO as the negative control and baseline of activity. Using a type of binding reporter, loss-of-signal activity can be used to understand changes in the binding as they relate to the gene Gabbr1. Furthermore, this assay endpoint can be referred to as a primary readout, because the performed assay has only produced 1 assay endpoint. To generalize the intended target to other relatable targets, this assay endpoint is annotated to the gpcr intended target family, where the subfamily is metabotropic glutamate receptor. […]
rat Gamma-Aminobutyric Acid Type B Receptor (GABBR), Gabbr1 (gene 81657), sequence (Q9Z0U4 whole entry, looked up): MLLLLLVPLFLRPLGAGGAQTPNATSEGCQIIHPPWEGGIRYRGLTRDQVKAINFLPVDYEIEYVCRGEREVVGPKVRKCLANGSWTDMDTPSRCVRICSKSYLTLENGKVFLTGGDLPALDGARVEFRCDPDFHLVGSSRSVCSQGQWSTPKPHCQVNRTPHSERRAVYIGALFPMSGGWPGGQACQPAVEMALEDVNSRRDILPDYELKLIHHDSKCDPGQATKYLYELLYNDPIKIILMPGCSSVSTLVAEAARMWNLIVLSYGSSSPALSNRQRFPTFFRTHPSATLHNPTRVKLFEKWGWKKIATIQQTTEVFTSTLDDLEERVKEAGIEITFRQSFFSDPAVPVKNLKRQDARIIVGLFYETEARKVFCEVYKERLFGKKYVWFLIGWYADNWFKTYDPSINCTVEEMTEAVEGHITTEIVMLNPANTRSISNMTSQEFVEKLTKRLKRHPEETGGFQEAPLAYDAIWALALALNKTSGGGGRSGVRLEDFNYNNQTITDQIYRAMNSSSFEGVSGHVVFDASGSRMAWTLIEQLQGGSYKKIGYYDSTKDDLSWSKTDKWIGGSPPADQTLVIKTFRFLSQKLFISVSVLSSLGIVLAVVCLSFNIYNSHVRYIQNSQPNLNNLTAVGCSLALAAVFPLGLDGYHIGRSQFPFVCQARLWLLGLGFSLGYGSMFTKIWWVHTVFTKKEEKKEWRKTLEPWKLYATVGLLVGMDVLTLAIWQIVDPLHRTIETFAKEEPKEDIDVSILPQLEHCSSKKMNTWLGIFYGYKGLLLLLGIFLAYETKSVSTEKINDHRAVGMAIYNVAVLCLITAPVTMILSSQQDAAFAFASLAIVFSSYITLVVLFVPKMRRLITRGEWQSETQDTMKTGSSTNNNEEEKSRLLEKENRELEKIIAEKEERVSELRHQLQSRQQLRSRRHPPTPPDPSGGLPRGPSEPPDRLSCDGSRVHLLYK

In assay [9] the target is mouse Cholecystokinin, CCK2 Receptor (CCKB), Cckbr (gene 12426) (UniProt P56481). Put plainly: NVS_GPCR_mCKKBCentral: NovaScreen (NVS) G Protein-Coupled Receptor Assay for mouse Cholecystokinin, CCK2 Receptor (CCKB) (AID 2283293). The method, then: NVS_GPCR_mCKKBCentral is a biochemical, single-readout assay that uses extracted gene-proteins from Mouse forebrain membranes in a tissue-based cell-free assay. Measurements were taken 2 hours after chemical dosing in a 96-well plate.NVS_GPCR_mCKKBCentral is one of one assay component(s) measured or calculated from the NVS_GPCR_mCKKBCentral assay. It is designed to make measurements of radioligand binding, a form of binding reporter, as detected with scintillation counting signals by Filter-based radiodetection technology.Data from the assay component NVS_GPCR_mCKKBCentral was analyzed into 1 assay endpoint. This assay endpoint, NVS_GPCR_mCKKBCentral, was analyzed in the positive analysis fitting direction relative to DMSO as the negative control and baseline of activity. Using a type of binding reporter, loss-of-signal activity can be used to understand changes in the binding as they relate to the gene Cckbr. Furthermore, this assay endpoint can be referred to as a primary readout, because the performed assay has only produced 1 assay endpoint. To generalize the intended target to other relatable targets, this assay endpoint is annotated to the gpcr intended target family, where the subfamily is rhodopsin-like receptor. […]
mouse Cholecystokinin, CCK2 Receptor (CCKB), Cckbr (gene 12426), sequence (P56481 whole entry, looked up): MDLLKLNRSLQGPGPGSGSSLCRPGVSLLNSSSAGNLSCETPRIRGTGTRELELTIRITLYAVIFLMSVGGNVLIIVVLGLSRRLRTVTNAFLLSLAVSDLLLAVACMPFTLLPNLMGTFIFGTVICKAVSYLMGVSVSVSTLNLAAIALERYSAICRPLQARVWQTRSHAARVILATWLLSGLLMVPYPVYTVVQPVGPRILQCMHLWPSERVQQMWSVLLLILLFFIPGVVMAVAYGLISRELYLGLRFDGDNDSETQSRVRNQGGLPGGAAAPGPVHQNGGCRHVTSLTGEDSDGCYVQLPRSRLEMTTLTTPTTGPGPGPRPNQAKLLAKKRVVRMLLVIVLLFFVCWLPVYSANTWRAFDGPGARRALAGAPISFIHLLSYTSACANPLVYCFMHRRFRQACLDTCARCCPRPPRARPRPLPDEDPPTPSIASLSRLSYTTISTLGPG

The target of assay [10] is rat Histamine Receptor (H3), Hrh3 (gene 85268) (UniProt Q9QYN8). The assay can be described thus: NVS_GPCR_rH3: NovaScreen (NVS) G Protein-Coupled Receptor Assay for rat Histamine Receptor (H3) (AID 2283303). The procedure, abridged:
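Rat forebrain membranes incubated 1 h with compound; radioligand displacement measured by filter-based scintillation counting. Single-concentration duplicates at 25 µM, then concentration-response up to 50 µM, relative to DMSO.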

Values joined by “and” are separate entries in the source; they are usually repeats but may differ in a detail not shown here. Identical values can stand only once. Results filed as inconclusive are left out. A structure can be active in one record and inactive in another. Active and inactive are the calls of the source. How the source made its calls: active means hit-call score of the fitted dose curve at least 0.9, where 1 is the maximum; inconclusive means response in the unintended direction; inactive means score below 0.9.

human Opioid Receptor Mu (Opiate Mu), OPRM1 (gene 4988), sequence (P35372 whole entry, looked up): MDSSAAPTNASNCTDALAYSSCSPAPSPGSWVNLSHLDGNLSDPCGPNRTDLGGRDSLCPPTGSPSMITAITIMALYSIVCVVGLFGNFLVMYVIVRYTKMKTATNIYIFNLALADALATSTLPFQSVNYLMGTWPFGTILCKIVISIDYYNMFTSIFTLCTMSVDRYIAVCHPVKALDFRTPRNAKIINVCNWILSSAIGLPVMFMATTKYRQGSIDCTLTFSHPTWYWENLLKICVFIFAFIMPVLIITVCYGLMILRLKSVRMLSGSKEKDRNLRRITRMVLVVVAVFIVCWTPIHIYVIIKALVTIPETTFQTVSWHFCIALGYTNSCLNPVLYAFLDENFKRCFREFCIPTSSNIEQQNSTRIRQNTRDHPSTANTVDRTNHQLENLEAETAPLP
rat Adrenergic, Alpha 1, Non-selective Receptor (Adra1), Adra1a (gene 29412), sequence (P43140 whole entry, looked up): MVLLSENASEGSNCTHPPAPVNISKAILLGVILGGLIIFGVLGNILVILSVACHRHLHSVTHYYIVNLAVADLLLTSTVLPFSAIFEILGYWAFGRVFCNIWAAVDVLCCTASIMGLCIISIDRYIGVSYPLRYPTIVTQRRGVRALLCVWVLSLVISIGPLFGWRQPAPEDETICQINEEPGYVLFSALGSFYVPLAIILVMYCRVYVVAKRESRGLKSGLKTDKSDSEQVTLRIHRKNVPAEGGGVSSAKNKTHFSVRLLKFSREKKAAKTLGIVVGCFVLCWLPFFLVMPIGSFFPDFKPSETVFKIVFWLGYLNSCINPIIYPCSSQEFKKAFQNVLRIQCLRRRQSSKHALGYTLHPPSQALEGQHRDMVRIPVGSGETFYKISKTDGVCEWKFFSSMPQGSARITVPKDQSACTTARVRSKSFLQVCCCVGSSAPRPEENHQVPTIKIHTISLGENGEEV
rat Adrenergic, Alpha 1A Receptor (Adra1A), Adra1a (gene 29412), sequence (P43140 whole entry, looked up): as above
rat Adrenergic Receptor, Beta (Adrb), Non-selective Binding, Adrb1 (gene 24925), sequence (P18090 whole entry, looked up): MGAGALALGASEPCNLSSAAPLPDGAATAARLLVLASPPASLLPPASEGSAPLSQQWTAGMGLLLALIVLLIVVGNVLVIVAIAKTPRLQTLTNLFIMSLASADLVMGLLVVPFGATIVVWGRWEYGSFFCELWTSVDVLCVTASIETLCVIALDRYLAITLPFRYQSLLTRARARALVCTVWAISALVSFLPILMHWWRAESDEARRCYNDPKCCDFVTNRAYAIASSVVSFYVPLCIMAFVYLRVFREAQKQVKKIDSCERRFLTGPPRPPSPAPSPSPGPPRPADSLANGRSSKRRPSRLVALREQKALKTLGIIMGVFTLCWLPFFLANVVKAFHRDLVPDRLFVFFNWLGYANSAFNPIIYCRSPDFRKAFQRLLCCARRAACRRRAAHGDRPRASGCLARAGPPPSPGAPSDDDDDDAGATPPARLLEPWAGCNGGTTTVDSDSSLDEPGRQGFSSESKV
rat Histamine Receptor (H3), Hrh3 (gene 85268), sequence (Q9QYN8 whole entry, looked up): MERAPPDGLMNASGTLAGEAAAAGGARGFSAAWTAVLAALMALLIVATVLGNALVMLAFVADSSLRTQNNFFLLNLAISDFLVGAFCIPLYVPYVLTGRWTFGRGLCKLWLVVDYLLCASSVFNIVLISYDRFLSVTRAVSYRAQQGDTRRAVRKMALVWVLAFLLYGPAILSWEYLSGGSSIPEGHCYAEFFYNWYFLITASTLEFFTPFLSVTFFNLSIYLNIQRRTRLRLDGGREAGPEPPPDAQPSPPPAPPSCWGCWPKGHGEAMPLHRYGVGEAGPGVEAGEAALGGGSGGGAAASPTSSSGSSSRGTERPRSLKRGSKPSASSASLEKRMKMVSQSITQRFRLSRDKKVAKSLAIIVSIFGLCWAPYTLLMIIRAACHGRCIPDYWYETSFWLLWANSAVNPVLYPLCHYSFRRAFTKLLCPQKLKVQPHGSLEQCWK

For the compound `S=C(S)NCCNC(=S)S.[Mn+2].[S-]C([S-])=NCCN=C([S-])[S-].[Zn+2]`, the AC50 is 154 nM (active) and 3.46 µM (active) and 9.37 µM (active) in assay [1]; 9.72 µM (active) and 9.3 µM (active) and 26.6 µM (active) in assay [2]; 31.1 µM (active) in [3]; 12.5 µM (active) and 15.4 µM (active) in assay [4]. Further, the result in [1], in assay [3] and in assay [4] was inactive.

For the compound `COC(=O)CSc1cc(N=c2sc(=O)n3n2CCCC3)c(F)cc1Cl`, the call in [5] was inactive.

In the case of `CCCOC(=O)c1ccc(C(=O)OCCC)nc1`, in assay [2], the call was inactive.

Consider `COC(=O)c1ccc(CNS(C)(=O)=O)cc1S(=O)(=O)NC(=O)Nc1nc(OC)cc(OC)n1`, for which, in assay [5], the call was inactive.

Consider `C=CCOC(Cn1ccnc1)c1ccc(Cl)cc1Cl` (stereo unspecified), for which the AC50 in assay [1] was 11.2 µM (active); in assay [3], 5.39 µM (active); in assay [6] it was 17.3 µM (active).

In the case of `CCCCCOC(=O)COc1cc(N2C(=O)C3=C(CCCC3)C2=O)c(F)cc1Cl`, the outcome in assay [1] was inactive.

On to `CCOC(=O)[C@H](C)Oc1ccc(Oc2nc3ccc(Cl)cc3o2)cc1`, for which, in assay [7], the compound was called inactive.

Regarding `CCC(C)OC(=O)N1CCCCC1CCO` (stereo unspecified), the outcome in [1] was inactive.

`S=C([S-])NCCNC(=S)[S-].[Mn+2]`: the figures for the AC50 in [1], in assay [2] and in [3] were 3.16 µM (active), 30.5 µM (active) and 25 µM (active), respectively. Further, the outcome in assay [4] was inactive.

Regarding `Oc1ccc(C(c2ccc(O)cc2)C(Cl)(Cl)Cl)cc1`, the compound was called inactive in assay [5]. Further, the AC50 in [1] is 3.58 µM (active); in [3], 2.7 µM (active).

In the case of `COC(=O)c1ccccc1S(=O)(=O)NC(=O)Nc1nc(OC(F)F)cc(OC(F)F)n1`, the call in [8] was inactive.

On to `CC(C)(c1ccc(O)cc1)c1ccc(O)cc1`, for which the AC50 in assay [1] is 15.3 µM (active) [middle of 4 runs]; in [9], 31.2 µM (active) and 19.2 µM (active) and 16.3 µM (active); in [3], 10.4 µM (active) and 24.2 µM (active) and 15.1 µM (active). Further, the compound was called inactive in assay [1] and in assay [4].

With `CC(C)CCCCCCc1ccc(O)cc1`, the AC50 in assay [1] was 15.8 µM (active).

Regarding `CCCOC(=O)NCCCN(C)C`, the AC50 in assay [10] was 18.1 µM (active).

A word on the AC50: it is the concentration at which the activity in the assay is half-maximal.
